Screening data from PubChem BioAssay.
Compounds with a hit are over-represented: about 20% of the library has one in this group of screens.
CHX counter: Cycloheximide Counterscreen for Small Molecule Inhibitors of Shiga Toxin. cell reporter, cycloheximide protein synthesis inhibition counterscreen. max response, %. 12% of 300,000 active; in the data active = max response mostly above about 13%, no sharp cut-off; inactive = mostly below about 14%; note: read at 38.3 µM for the half of the compounds with a filed dose; 0% is about no effect
Shiga toxin inh: A qHTS for Small Molecule Inhibitors of Shiga Toxin; inhibition, % at 38.7 µM; Vero cells, Shiga toxin protein synthesis inhibition reporter; 9.2% of 290,000 active; AID 2315, 2010; in the data active = inhibition mostly above about 28%, no sharp cut-off; inactive = mostly below about 43%; note: 0% is about no effect
Pf growth 48h: Primary qHTS for delayed death inhibitors of the malarial parasite plastid, 48 hour incubation; P. falciparum luciferase growth in erythrocytes, 48 h; Potency, µM (doses to about 28.7 µM), for the others: top-dose activity change, negative = inhibition, actives largely listed as inhibitors; 5.9% of 310,000 active; note: potency is the fitted concentration of half-maximal effect; % is set by controls: 0 for no effect and ±100 for the full control effect
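Erythrocytes infected with P. falciparum carrying an integrated firefly luciferase reporter (2% hematocrit, 0.1% parasitemia final) were exposed to compounds in RPMI 1640 with 0.5% Albumax at 37 C, 5% CO2. Growth inhibition was scored as reduced luminescence.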
HCMV antiviral: qHTS Assay for inhibitors of the human cytomegalovirus (HCMV) | HFF cells, HCMV-luciferase reporter, 72 h; active compounds read low | activity change, negative = inhibition, % at 57.5 µM | 4.5% of 410,000 active; in the data active = activity change below about -60%; inconclusive = no clear call, values can overlap the other calls; inactive = above about -39%; note: % is set by controls: 0 for no effect and ±100 for the full control effect
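Luciferase read-out from HCMV-luciferase-infected HFFs (MOI 1 PFU/cell) 72 h post infection at 37C; compounds added after 16 h cell attachment; activity normalized between buffer-only basal and Salinomycin (10uM) inhibitor controls.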
Pf growth 96h: Primary qHTS for delayed death inhibitors of the malarial parasite plastid, 96 hour incubation; P. falciparum luciferase reporter growth, 96 h; Potency, µM (top dose mostly 28.7 µM), inactives show at the highest dose activity change, negative = inhibition, most hits filed as inhibitors; 6.9% of 320,000 active; note: potency is the fitted concentration of half-maximal effect; % is set by controls: 0 for no effect and ±100 for the full control effect
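Parasite growth measured via integrated firefly luciferase reporter in P. falciparum. Infected erythrocytes at 2% hematocrit, 0.05% parasitemia final were treated 96 hours at 37 C under 5% CO2, and luminescence was read.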
* = called active by the depositor; [ ] = another dose, or the depositor's remark. Unless noted, calls come from the whole dose curve; as a rule, active = well fitted inhibition curve with a large enough effect; inconclusive = small, poorly fitted or top-dose-only effect, or another doubt; inactive = no such curve, though single readings can be large or run the other way.

Screening CCC(=O)Nc1ccc(C(=O)NNC(=O)c2cccs2)cc1 returned CHX counter 0, Shiga toxin inh 19, Pf growth 48h 7%, HCMV antiviral 67 and Pf growth 96h 0%.
O=C(COC(=O)c1ccccc1F)NCc1ccc2c(c1)OCO2 was read as HCMV antiviral -28.
Screening C=CCNc1ncnc2c1ncn2[C@H]1CN(Cc2ccco2)C[C@@H](CO)O1 returned HCMV antiviral 53.
Screening COCCCN(Cc1ccco1)C(=O)c1cc2c(s1)-c1ccccc1OC2 returned HCMV antiviral -35.
Screening NNC(=O)CN1C(CN2CCOCC2)=Nc2ccc(Br)cc2C1c1ccccc1 (stereo not drawn) returned CHX counter -7, Shiga toxin inh -6, Pf growth 48h inconclusive, HCMV antiviral -6 and Pf growth 96h 13µM*.
Screening COc1ccccc1N1CCN(S(=O)(=O)c2ccc([N+](=O)[O-])cc2)CC1 returned HCMV antiviral 121.
For COc1ccccc1N(C)S(=O)(=O)c1ccc(C(=O)NCc2ccc3c(c2)OCO3)cc1 the results were CHX counter 5, Shiga toxin inh -8, Pf growth 48h 9.3µM*, HCMV antiviral inconclusive and Pf growth 96h inconclusive.
For CC(C)Cc1nnc(NC(=O)C2CCN(C(=O)c3ccc(F)cc3)CC2)s1 the results were Pf growth 48h inconclusive, HCMV antiviral -7 and Pf growth 96h -23%.
Screening N#Cc1c(/N=C/c2ccc(O)cc2O)sc2c1C1CCN2CC1 returned CHX counter 9.9*, Shiga toxin inh 17, Pf growth 48h -18%, HCMV antiviral 1 and Pf growth 96h 7%.
Screening COc1cc(/C=N/NC(=O)C(N)=O)ccc1OCC(=O)N1C(C)CCCC1C (stereo not drawn) returned CHX counter -5, Shiga toxin inh -1, Pf growth 48h -37%, HCMV antiviral -37 and Pf growth 96h 4%.
`COc1cc(CN(C)CC2CCCN(CCc3cccc(C(F)(F)F)c3)C2)ccc1O` (stereo not drawn) gave CHX counter 1, Shiga toxin inh 5, Pf growth 48h 2.9µM*, HCMV antiviral -17 and Pf growth 96h inconclusive.
CC1(S(=O)(=O)O)CC(=O)c2ccccc2C1=O (stereo not drawn) was read as CHX counter 11, Shiga toxin inh 13, Pf growth 48h 15µM*, HCMV antiviral -31 and Pf growth 96h 1.7µM*.
For CCOC(=O)C1=C(Nc2ccccc2)CC(C)(O)C(C(=O)OCC)C1c1ccc(Br)cc1 (stereo not drawn) the results were CHX counter -5, Shiga toxin inh 10, Pf growth 48h 15µM*, HCMV antiviral 22 and Pf growth 96h inconclusive.
COc1ccc(CNC(=O)O[C@H]2CC[C@@]34CCCN3C(=O)CCC[C@H]4[C@H]2Cc2ccccc2)cc1OC was read as HCMV antiviral 10.
Screening COc1ccccc1-c1noc(-c2ccc(N3CCC(C)CC3)c([N+](=O)[O-])c2)n1 returned HCMV antiviral 66.
N=c1c(C(=O)NCc2ccc(F)cc2)cc2c(=O)n3ccccc3nc2n1Cc1cccnc1 was read as CHX counter -5, Shiga toxin inh -5, HCMV antiviral 5 and Pf growth 96h 5.9µM*.
For COc1cc(NC(=O)c2noc3c2CCc2ccccc2-3)cc(OC)c1OC the results were HCMV antiviral -16.
`O=C(NC12CC3CC(CC(C3)C1)C2)N1CCN(C(=O)C2CCCO2)CC1` (stereo not drawn) gave CHX counter 11*, Shiga toxin inh -10, Pf growth 48h 6%, HCMV antiviral -21 and Pf growth 96h 0%[5.75 µM].
For Cc1ccc(C(=O)NC(=S)Nc2ccc(S(=O)(=O)N(C)c3ccccc3)cc2)cc1 the results were CHX counter -1, Shiga toxin inh 37, Pf growth 48h 4% and HCMV antiviral inconclusive.
`CCN(CCCNC(=O)CN(C)S(=O)(=O)c1cccc2nsnc12)c1cccc(C)c1` gave CHX counter -4, Shiga toxin inh -10, Pf growth 48h inconclusive, HCMV antiviral -14 and Pf growth 96h 8.3µM*.
CC1CCCN(c2nc(NCc3ccco3)nc(N)c2[N+](=O)[O-])C1 (stereo not drawn) was read as CHX counter 3, Shiga toxin inh 0, Pf growth 48h -22%, HCMV antiviral -102* and Pf growth 96h inconclusive.
COC(=O)CN1C(=O)CSc2ccc(S(=O)(=O)Nc3ccc(F)c(Cl)c3)cc21 was read as HCMV antiviral -7.
CN(C)c1ccc(CN2CCC(C(=O)NC(c3ccc(Cl)cc3)c3cnccn3)CC2)cc1 (stereo not drawn) was read as HCMV antiviral 3.
For CCCOC(=O)Nc1cc(OC)ccc1[N+](=O)[O-] the results were CHX counter 25*, Shiga toxin inh 23, Pf growth 48h 34%, HCMV antiviral 5 and Pf growth 96h -7%.
Screening Cc1[nH]n(-c2ccccc2)c(=O)c1/C=C1/C=c2ccccc2=N1 returned CHX counter 17*, Shiga toxin inh 17, Pf growth 48h -2%, HCMV antiviral 43 and Pf growth 96h 9%.
`Cc1ccnc2nc(C(=O)NCCc3ccc(F)cc3)nn12` gave CHX counter 8, Shiga toxin inh 37, Pf growth 48h 17%, HCMV antiviral 26 and Pf growth 96h 15%[5.75 µM].
Screening O=C1NC(=O)C(C2CCCCCC2)C(=O)N1 returned HCMV antiviral -66*.
Screening CCN(CC)S(=O)(=O)c1ccc(C(=O)NCc2ccc3[nH]c4c(c3c2)CCCC4)cc1 returned CHX counter -3, Shiga toxin inh -12, Pf growth 48h inconclusive, HCMV antiviral 35 and Pf growth 96h 12µM*.
For COc1ccccc1C(=O)OCC(=O)NC(=O)NC1CCCC1 the results were Pf growth 48h 7%, HCMV antiviral -8 and Pf growth 96h -11%.
O=C(Cc1csc2ccccc12)NCc1ccc(F)cc1 was read as HCMV antiviral -5.
Screening C[C@H](CCC(=O)OCc1cn(CC(=O)c2ccc(O)cc2)nn1)C1CC[C@H]2[C@@H]3CC[C@@H]4C[C@H](O)CC[C@]4(C)[C@H]3C[C@H](O)[C@]12C (stereo partly drawn) returned HCMV antiviral 13.
`COC(=O)c1ccc(NC(=O)c2nn(C)c3c2COc2ccccc2-3)cc1` gave HCMV antiviral -71*.
